Data reported in the supplement of paper PMC13380429.

Test system: Vero E6 infected with SARS-CoV-2
Assay: inhibition of SARS-CoV-2 cytopathic effect; higher = more antiviral protection, active = above 15
Conditions: 48 h

Measured: inhibition of SARS-CoV-2 cytopathic effect

CC(C)CNc1nc(-c2cccc3ncccc23)cn2c(-c3ccc(C(=O)NC4CC4)cc3)cnc12
inactive: 1 nM -3.61% | 8.33 nM -1.58% | 100 nM 1.09% | 833.33 nM -6.07% | 10000 nM -3.69%

CN1C(=O)CC(c2ccccc2)C1=O (stereo not given) [phensuximide]
inactive: 1 nM 2.58% | 8.33 nM 3.13% | 100 nM 2.74% | 833.33 nM 2.55% | 10000 nM -1.46%

O=c1[nH]c(=O)n([C@H]2C[C@H](O)[C@@H](CO)O2)cc1Br [broxuridine]
inactive: 1 nM 1.7% | 8.33 nM 1.06% | 100 nM 1.08% | 833.33 nM 3.59% | 10000 nM 0.04%

CC(=O)N(O)C/C=C/c1cccc(Oc2ccccc2)c1
inactive: 1 nM 2.1% | 8.33 nM 2.16% | 100 nM 1.66% | 833.33 nM -0.73% | 10000 nM -2.02%

O=C(O[C@H]1C[C@H]2CC[C@@H](C1)[N+]21CCCC1)C(O)(c1ccccc1)c1ccccc1 [trospium]
inactive: 1 nM -1.88% | 8.33 nM 0.55% | 100 nM 1.21% | 833.33 nM -1.72% | 10000 nM -0.69%

CN1C[C@H](C(=O)N[C@]2(C)O[C@@]3(O)[C@@H]4CCCN4C(=O)[C@H](Cc4ccccc4)N3C2=O)C[C@@H]2c3cccc4[nH]cc(c34)C[C@H]21 [dihydroergotamine]
inactive: 1 nM 0.49% | 8.33 nM 0.5% | 100 nM 2.21% | 833.33 nM -0.8% | 10000 nM 2.88%

CCOC(=O)[C@H]1O[C@@H]1C(=O)N[C@@H](CC(C)C)C(=O)NCCC(C)C [aloxistatin]
inactive: 1 nM 0.43% | 8.33 nM -1.01% | 100 nM 0.39% | 833.33 nM -0.54% | 10000 nM 11.2%

N=C(N)NC(=O)c1nc(Cl)c(N)nc1N [amiloride]
inactive: 1 nM 3.13% | 8.33 nM 3.86% | 100 nM 2.25% | 833.33 nM 3.19% | 10000 nM 3.14%

CCCCC(=O)O[C@]1(C(=O)CO)CC[C@H]2[C@@H]3CCC4=CC(=O)CC[C@]4(C)[C@H]3[C@@H](O)C[C@@]21C [hydrocortisone-valerate]
inactive: 1 nM -0.15% | 8.33 nM 3.88% | 100 nM 4.88% | 833.33 nM 4.12% | 10000 nM -1.55%

COc1cccc(OCCCN)c1-c1cc(Nc2cnc(C#N)cn2)n[nH]1
inactive: 1 nM -0.1% | 8.33 nM 0.79% | 100 nM -1.17% | 833.33 nM -4.06% | 10000 nM -3.92%

O=S1(=O)CCN(CN2CCS(=O)(=O)NC2)CN1 [taurolidine]
inactive: 1 nM 0.08% | 8.33 nM 2.04% | 100 nM -0.86% | 833.33 nM -0.85% | 10000 nM 0.19%

Cn1nc(C(C)(C)C)cc1C(=O)N[C@@H](Cc1cccc(Cl)c1)C(=O)NCC#N [cathepsin-inhibitor-1]
inactive: 1 nM 0.51% | 8.33 nM 1.86% | 100 nM -0.47% | 833.33 nM -5.37% | 10000 nM -1.36%

CC1(C)C[C@@H]1C(=O)N/C(=C\CCCCSC[C@H](N)C(=O)O)C(=O)O [Cilastatin Sodium]
inactive: 1 nM 1.3% | 8.33 nM 3.44% | 100 nM -0.05% | 833.33 nM -0.19% | 10000 nM -0.52%

Cc1nccc2[nH]c(=O)ccc12 [medorinone]
inactive: 1 nM -1.14% | 8.33 nM -4.65% | 100 nM 1.27% | 833.33 nM -0.3% | 10000 nM -3.87%

CCO/N=C(\C(=O)N[C@@H]1C(=O)N2C(C(=O)[O-])=C(Sc3nc(-c4cc[n+](C)cc4)cs3)CS[C@H]12)c1nsc(NP(=O)(O)O)n1 [ceftaroline-fosamil]
inactive: 1 nM 3.38% | 8.33 nM 2.02% | 100 nM 4.54% | 833.33 nM 4.34% | 10000 nM 3.55%

Cc1ncc(C)n2nc([C@@H]3C[C@H]3c3nc4c5cccnc5ccn4c3C)nc12
inactive: 1 nM 0.4% | 8.33 nM 0.57% | 100 nM 0.67% | 833.33 nM -1.22% | 10000 nM 4.45%

O=C(O)[C@H]1CN(C/C=C/P(=O)(O)O)CCN1 [midafotel]
inactive: 1 nM -2.43% | 8.33 nM -0.69% | 100 nM 0.17% | 833.33 nM 1.03% | 10000 nM 3.52%

Cc1ccc2c(c1)c1c(n2CCc2ccc(C)nc2)CCN(C)C1 [latrepirdine]
inactive: 1 nM 1.25% | 8.33 nM -0.5% | 100 nM -0.92% | 833.33 nM 0.73% | 10000 nM 0.87%

CC(O)(C(=O)Nc1ccc(S(=O)(=O)c2ccccc2)cc1)C(F)(F)F (stereo not given)
inactive: 1 nM 1.63% | 8.33 nM 1.61% | 100 nM 2.14% | 833.33 nM -0.08% | 10000 nM 14.1%

COC(=O)c1cc(OC)c2c(c1-c1c(CO)cc(OC)c3c1OCO3)OCO2 [bicyclol]
inactive: 1 nM -2.07% | 8.33 nM 1.38% | 100 nM -0.88% | 833.33 nM -0.4% | 10000 nM -3.03%

Cc1nccn1CCC(C(N)=O)(c1ccccc1)c1ccccc1 [imidafenacin]
inactive: 1 nM -0.4% | 8.33 nM -0.55% | 100 nM 1.32% | 833.33 nM 4.43% | 10000 nM 0.89%

COc1ccc2cc(-c3cc(-c4cc(Cl)cc(Cl)c4)nn3[C@@H](C)c3ccc(C(=O)NCCC(=O)O)cc3)ccc2c1
inactive: 1 nM -1.85% | 8.33 nM -0.02% | 100 nM 0.97% | 833.33 nM 4.66% | 10000 nM 4.95%

Nc1ccccc1NC(=O)c1ccc(CNc2nccc(-c3cccnc3)n2)cc1 [mocetinostat]
inactive: 1 nM 0.57% | 8.33 nM -0.45% | 100 nM -0.53% | 833.33 nM 1.7% | 10000 nM -0.45%

CC1CCN(C(c2ccc(F)cc2)c2ccc(C(C)C(=O)O)cc2-c2ccc(C(F)(F)F)cc2)CC1 (stereo not given)
inactive: 1 nM 3.01% | 8.33 nM -0.54% | 100 nM -0.83% | 833.33 nM -0.11% | 10000 nM -6.62%

COc1ccc([C@@H]2CC(=O)c3c(O)cc(O[C@@H]4O[C@H](CO)[C@@H](O)[C@H](O)[C@H]4O[C@@H]4O[C@@H](C)[C@H](O)[C@@H](O)[C@H]4O)cc3O2)cc1O [neohesperidin]
inactive: 1 nM -2.2% | 8.33 nM 0.62% | 100 nM 2.24% | 833.33 nM -0.64% | 10000 nM -3.03%

COCCOc1ccc(N2CCN(CCn3ncc4c3nc(N)n3nc(-c5ccco5)nc43)CC2)cc1 [preladenant]
inactive: 1 nM 1.43% | 8.33 nM 0.62% | 100 nM 3.21% | 833.33 nM 0.67% | 10000 nM 2.45%

Cc1ccnc(NC(=O)C(C)c2cccc(C(=O)c3ccccc3)c2)c1 (stereo not given) [piketoprofen]
inactive: 1 nM 0.01% | 8.33 nM 0.74% | 100 nM 2.28% | 833.33 nM -1.34% | 10000 nM 3.81%

C[C@@H]1CC[C@H]2[C@@H](C)C(=O)O[C@@H]3O[C@@]4(C)CC[C@@H]1[C@]32OO4 [artemisinin]
inactive: 1 nM 0.52% | 8.33 nM 0.05% | 100 nM 3.13% | 833.33 nM 3.83% | 10000 nM 1.16%

COc1ccc2[nH]c([S+]([O-])Cc3ncc(C)c(OC)c3C)nc2n1 (stereo not given) [tenatoprazole]
inactive: 1 nM -9.92% | 8.33 nM -12.8% | 100 nM -7.87% | 833.33 nM -11.3% | 10000 nM 2.26%

COc1cccc(OC)c1-c1cc(C(=O)N[C@@H](CC(C)C)C(=O)O)nn1-c1ccnc2cc(Cl)ccc12
inactive: 1 nM 2.48% | 8.33 nM 1.4% | 100 nM -0.45% | 833.33 nM -0.64% | 10000 nM -0.46%

O=C(Nc1ccc(-c2ccncc2)cc1)N[C@H](CO)c1ccccc1
inactive: 1 nM -3.49% | 8.33 nM 2.37% | 100 nM -1.14% | 833.33 nM -0.94% | 10000 nM -7.89%

COCC(=O)Nc1c(I)c(C(=O)NCC(O)CO)c(I)c(C(=O)N(C)CC(O)CO)c1I (stereo not given) [iopromide]
inactive: 1 nM -2.42% | 8.33 nM -1.91% | 100 nM -0.01% | 833.33 nM -0.15% | 10000 nM 0.66%

CC(C)[C@H]1[C@@H]2CC[C@@H](C2)[C@@H]1N
inactive: 1 nM 0.17% | 8.33 nM 2.01% | 100 nM 5.77% | 833.33 nM 6.62% | 10000 nM 4.27%

Cc1cccc(Nc2cc(Cl)nc(SCC(=O)O)n2)c1C [pirinixic-acid]
inactive: 1 nM -0.9% | 8.33 nM -0.95% | 100 nM -1.99% | 833.33 nM -0.44% | 10000 nM 2.81%

COc1cc(N2CCC(O)CC2)ccc1Nc1cc(Nc2ccccc2S(=O)(=O)C(C)C)c2cc[nH]c2n1
inactive: 1 nM 5.38% | 8.33 nM 3.7% | 100 nM -1.89% | 833.33 nM 0.98% | 10000 nM -7.51%

Cc1cc(C2CCCCC2)n(O)c(=O)c1 [ciclopirox]
inactive: 1 nM 0.88% | 8.33 nM 1.21% | 100 nM 0.99% | 833.33 nM -0.09% | 10000 nM -2.68%

O=S1(=O)OC(c2ccc(O)cc2)(c2ccc(O)cc2)c2ccccc21 [phenolsulfonphthalein]
inactive: 1 nM -0.46% | 8.33 nM -1.87% | 100 nM -1.84% | 833.33 nM -1.16% | 10000 nM 3.89%

Cn1ncc2c(N3CCOCC3)nc(-c3cccc(O)c3)nc21
inactive: 1 nM -0.24% | 8.33 nM -1.45% | 100 nM 0.03% | 833.33 nM 1.57% | 10000 nM -0.01%
